From PubChem BioAssay (NCI)
This is part of a sample that, as a whole, favours compounds with a hit. Of some 83,000 tested, about 20% had one in any assay.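 Note: values are percent growth. 100 is the growth of untreated cells, values between 100 and 0 indicate rising inhibition; between -100 and 0 indicates cell death.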 Unmarked numbers belong to inactive results. Calls of active or inactive are those of the source. How the source made its calls: active means growth percent below 10; inactive means the rest.

Tests used:
Test in all cases: NCI-60 one-dose screen, 48 h (100 = growth as untreated, 0 = no growth, -100 = all killed)
Details in all cases: 10 µM unless noted
[1] = test system: SK-MEL-2 melanoma
[2] = test system: EKVX NSCLC
[3] = test system: SN12C renal
[4] = test system: UO-31 renal
[5] = test system: TK-10 renal
[6] = test system: ACHN renal
[7] = test system: A498 renal
[8] = test system: CCRF-CEM leukemia
[9] = test system: MOLT-4 leukemia
[10] = test system: SR leukemia

SMILES	growth [1]	growth [2]	growth [3]	growth [4]	growth [5]	growth [6]	growth [7]	growth [8]	growth [9]	growth [10]
O=C1NCc2ccc3c(-c4cccc(Cl)c4)c[nH]c3c21	38.6%	28.7%	36.8%	44.8%	46.2%	48.4%	24.7%	17.4%	18.1%	20.4%
COc1ccc(Cc2nc(C#N)c(N3CCN(c4ccc(F)cc4)CC3)o2)cc1	88.2%	93.2%	105%	81.7%	75.1%	103%	103%	83.7%	87.7%	88.9%
Cc1nccc2c3ccc(OCc4cn(-c5ccc(Cl)cc5)nn4)cc3n(CC(C)C)c12	20.7%	40.8%	37.7%	12.4%	13.7%	34.8%	22.6%	18%	-11.1% (active)	-14.8% (active)
C=C(C)[C@@H]1CC[C@]2(C(=O)N3CCN(C)CC3)CC[C@]3(C)[C@H](CC[C@@H]4[C@@]5(C)C/C(=C/c6ccco6)C(=O)C(C)(C)[C@@H]5CC[C@]43C)[C@@H]12	83.7%	68.2%	64.9%	60.5%	98.8%	74.7%	97.5%	50.1%	28.6%	-21.9% (active)
Oc1ccc(CNNc2ccnc3c(O)cccc23)c2cccnc12	31.4%	8.17% (active)	45.4%	23.7%	30.7%	15.2%	74.7%	18.7%	13.4%	20.4%
Cc1cccc(C)c1Nc1nnc(-c2ccc(F)cc2)o1	105%	104%	105%	88.8%	105%	100%	103%	100%	110%	119%
O=C1CCC23OC(c4ccccc4N12)C(O)C(O)C3O (stereo not given)	94.7%	107%	103%	86.9%	89.1%	109%	104%	101%	98.3%	112%
O=S(=O)(Nc1nccs1)c1ccc(Nc2nc(-c3ccncc3)cs2)cc1	105%	107%	97.4%	101%	120%	99.5%	113%	104%	117%	111%
CC[C@]12C=CCN3CC[C@@]4(c5cc(NC(=O)CCC(=O)O[C@H]6CC[C@H]7[C@@H]8CC[C@H]9CC(=O)CC[C@]9(C)[C@H]8CC[C@]67C)c(OC)cc5N(C)[C@H]4[C@@](O)(C(=O)OC)[C@@H]1OC(C)=O)[C@@H]32	77.1%	66%	71.2%	51.3%	90.5%	87.1%	66.3%	9.54% (active)	17.8%	24.8%
CCSc1nc(Cl)c(C#N)c(-c2ccc(F)cc2)n1	102%	95.2%	95.4%	85.8%	101%	100%	92.3%	50.4%	48.4%	3.84% (active)
CC(C)C1=C[C@@]23CC[C@H]4[C@](C)(COCCC#N)CCC[C@]4(C)[C@H]2C[C@@H]1[C@@H]1[C@H]3[C@@H](OCCC#N)CC[C@@H]1OCCC#N	24.5%	17.6%	32.9%	24.8%	37.7%	25%	67.7%	34.3%	5.36% (active)	15%
Cc1c(Cl)cccc1NC(=O)c1sc2nc3c(cc2c1N)COCC3	29.4%	60.3%	44.1%	49.2%	57%	44.2%	18.1%	21.1%	27.5%	15.4%
COc1ccc2nc(-c3ccc(Cl)cc3)cc(-c3nnc(SCC(=O)Nc4ccc(/C(C)=N\O)cc4)o3)c2c1	63.8%	35.4%	-7.09% (active)	77.8%	79.4%	65.6%	64%	31.1%	12.4%	6.61% (active)
CCCCc1ccc(N=Nc2ccc(OCC[N+](C)(C)C)cc2)cc1	93.6%	85.1%	31%	88.1%	31.3%	67%	67.5%	62.4%	57.2%	76%
Nc1ccc(C(=O)Nc2cccc(C(=O)Nc3ccc4c(O)c(N=Nc5ccc(N=Nc6ccc(S(=O)(=O)O)cc6)cc5)c(S(=O)(=O)O)cc4c3)c2)cc1	97.5%	105%	101%	88.4%	97.1%	106%	107%	98.5%	92.1%	92.2%
CCN1CCC[C@H]1c1cc(O)c2c(c1OC)C[C@H]1C[C@H]3[C@H](N)C(=O)C(C(N)=O)=C(O)[C@@]3(O)C(=O)C1=C2O	-43.9% (active)	-8.34% (active)	-3.68% (active)	-5.6% (active)	-8.12% (active)	-2.88% (active)	-14.7% (active)	1.43% (active)	-16.8% (active)	-18.8% (active)
C=C1C(=O)O[C@H]2[C@H]1CC/C(COC(=O)c1cccnc1N)=C\CC[C@@]1(C)O[C@@H]21	39.1%	34.1%	10.4%	13.3%	-6.51% (active)	-3.75% (active)	33.8%	-3.91% (active)	8.57% (active)	2.93% (active)
Fc1ccc(N/N=C/c2ccc(-n3cccn3)cc2)cc1	103%	81.3%	108%	80.4%	111%	91.7%	119%	89.5%	89%	64.1%
CC1CCN(CCCCCOc2ccc3oc4cc(Cl)ccc4c(=O)c3c2)CC1	88%	83.8%	63.5%	67.7%	78%	83.1%	85.2%	65.5%	29.7%	16.5%
Nc1ccc2c(c1)C(=O)C(=O)c1c-2nc2ccccn12	-32.1% (active)	31.5%	-81% (active)	-40.8% (active)	115%	-58.8% (active)	-19.3% (active)	13.6%	-32.8% (active)	2.06% (active)
Cc1cc(C)nc(NS(=O)(=O)c2ccc(Nc3ccc4c5c(n(CCCN(C)C)c(=O)c4c3)-c3ccccc3C5=O)cc2)n1	108%	90.5%	85%	88.9%	87.9%	89.7%	90.7%	42.2%	15.2%	23.4%
COc1ccc(-c2cc(-c3nnc(SCC(=O)Nc4ccc(/C(C)=N\O)cc4)n3-c3ccccc3)c3cc(OC)ccc3n2)cc1	86.9%	82.7%	86.8%	54.7%	87.8%	72.6%	78.1%	37.2%	29.9%	49.1%
C=C(C)[C@@H]1CC[C@]2(C(=O)OCCOCCOCC[P+](c3ccccc3)(c3ccccc3)c3ccccc3)CC[C@]3(C)[C@H](CC[C@@H]4[C@@]5(C)CC[C@H](C)C(C)(C)[C@@H]5CC[C@]43C)[C@@H]12	-71.3% (active)	-67.2% (active)	-75.9% (active)	-89.8% (active)	-88.6% (active)	-92.6% (active)	-93.7% (active)	-63% (active)	-75.4% (active)	-56.8% (active)
C#CC[C@@H]1C[C@]2(C)[C@H]3CC[C@@H]4[C@H]5[C@H](C(=C)C)CC[C@]5(C(=O)O)CC[C@@]4(C)[C@]3(C)CC[C@H]2C(C)(C)[C@H]1O	80.3%	55.4%	39.3%	23.5%	85.7%	6.77% (active)	82.7%	34.1%	26.8%	45.5%
CCOCCc1c(O)nc(SC)[nH]c1=O	-28.8% (active)	121%	92.6%	83.9%	122%	108%	85.7%	113%	116%	112%
Cc1cc(NC(=O)CNc2nc(Oc3ccc(F)cc3)nc(-c3ccc(F)cc3)n2)ccc1Cl	103%	98.6%	100%	97%	96.5%	112%	89.3%	95.3%	80.1%	85.2%
